KLF5 inh: suppresses KLF5 promoter-driven expression | DLD-1 KLF5 promoter-luciferase reporter, luminescence | inhibition, % at 5 µM | hit rate 0.23% among 290,000;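 active means inhibition above a per-plate limit of that plate's mean compound inhibition plus 3 SD, cut at about 60% in these data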;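 further: 0% = DMSO wells and 100% = LY294002 at 200 µM; higher means less KLF5 promoter-driven luciferase light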
BaF3 tox: parental Ba/F3 viability inhibition as JAK2V617F counter-screen | CellTiter-Glo ATP luminescence | inhibition, % at 5.6 µM | hit rate 1.1% among 220,000;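 active means inhibition above a per-campaign cutoff, the mean inhibition of all tested compounds plus 3 SD, cut at about 27% in these data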;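 further: 0% = DMSO wells and 100% = JAK Inhibitor I control wells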
IEC-6 tox: counter-screen for KLF5 inhibitors: cytotoxicity in IEC-6 cells | IEC-6 cytotoxicity, luminescence viability | hit rate 0.78% among 290,000 | inhibition, % at 5 µM;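 further: 0% = plate median of test compound wells and 100% = cytotoxic reference compound wells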
APP transl inh: APP translation inhibition | inhibition, % at 2 µM | hit rate 0.82% among 190,000 | SH-SY5Y APP 5'UTR-luciferase reporter, luminescence | AID 1285;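 active means inhibition above a set limit, derived from the sample mean plus 3 SD, cut at about 45% in these data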
Ba/F3 V617F tox: loss of viability in JAK2V617F-driven Ba/F3 cells; AID 1446; inhibition, % at 5.6 µM; Ba/F3 EpoR-JAK2V617F viability, ATP luminescence; hit rate 1.1% among 220,000;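 active means inhibition above the campaign mean plus 3 SD over all tested compounds, cut at about 24% in these data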;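 further: cytokine-independent growth of Ba/F3 cells driven by EpoR plus mutant JAK2; 0% = DMSO-treated cells and 100% = JAK inhibitor I control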
IEC-6 tox confirm: IEC-6 cytotoxicity, confirmation assay. shares compounds with IEC-6 tox. hit rate 63% among 1,900. IEC-6 rat intestinal epithelial viability, luminescence. inhibition, % at 5 µM. AID 1907;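 further: 0% = vehicle and 100% = reference cytotoxic drug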
* hit, by the source's call; nt = no result given. In the library only some 1.9% were active in any assay of this set; here they are far more common. Unless noted, no stated cut-off is given here; in the data, active means inhibition above about 22%; inactive means the rest.

SMILES | KLF5 inh | BaF3 tox | IEC-6 tox | APP transl inh | Ba/F3 V617F tox | IEC-6 tox confirm
O=C(Nc1ccc2oc(-c3ccncc3)nc2c1)c1ccc([N+](=O)[O-])o1 | -17 | nt | 95* | nt | nt | 17
Clc1cccc(CN2CCCCCC2)c1 | -2 | nt | -1 | nt | nt | nt
CCO[C@@H]1OC(C(=O)NCc2nc3ccccc3[nH]2)=C[C@H](C2CC2)[C@H]1CCCO | 38 | 34* | 42* | 2 | 2 | 6
CC(C)c1ccc(NC(=O)C(c2ccccc2)N2CCN(C(=O)c3ccco3)CC2)cc1 (centres undefined) | -53 | 6 | 46* | -33 | -2 | 16
CC(Oc1ccc(Br)cc1)C(=O)Nc1nc(-c2ccccn2)cs1 (centres undefined) | 21 | nt | 50* | nt | nt | 24*
Cc1cccc(NC(=O)CN(C)S(=O)(=O)c2cnc[nH]2)c1 | 11 | 2 | 3 | -25 | -1 | nt
CC1CCCCC1NC(=O)C1CC=CCC1C(=O)O (centres undefined) | 1 | -1 | 8 | -1 | -5 | nt
O=C(O)CCCCCCCCc1cn(Cc2ccc(C(=O)c3ccccc3)cc2)nn1 | -27 | nt | 72* | nt | nt | 24*
C/C(=N\NC(=O)c1cc(C)nc2ccccc12)c1ccncc1 | 38 | nt | 42* | nt | nt | -4
COc1cccc(C2=NN(C(=O)c3ccco3)C(c3ccco3)C2)c1 (centres undefined) | -17 | nt | -2 | nt | nt | nt
COc1ccc(S(=O)(=O)N2CCCCC2)cc1NCC(=O)Nc1ccc(C)cc1 | -10 | 9 | 32* | nt | 3 | 18
Cc1cccc(CS(=O)(=O)c2ncc(Cl)c(C(=O)NCc3ccc4c(c3)OCO4)n2)c1 | 25 | nt | 31* | nt | nt | 33*
Cn1nccc1C(=O)NC1CCCc2c1cnn2-c1ccc(C(C)(C)C)cc1 (centres undefined) | -6 | nt | 23* | nt | nt | 21
COc1cc2c(c(OC)c1OC)-c1ccc(NC(=O)c3ccc(F)cc3)c(=O)cc1[C@@H](NC(C)=O)CC2 | 18 | nt | 26* | nt | nt | 53*
O=S(=O)(/C(=C/c1ccc(C(F)(F)F)cc1)c1nc2ccccc2[nH]1)c1ccccc1 | -8 | 11 | 53* | 60* | 42* | 48*
Cc1ccccc1-c1nc(CN2CCC(C(=O)NCCCN3CC(C)CC(C)C3)CC2)c(C)o1 (centres undefined) | 1 | 21 | 60* | -12 | 15 | 53*
O=C(O)CC(CC(=O)Nc1ccc(-n2ccc(C(F)(F)F)n2)cc1)c1ccccc1 (centres undefined) | -14 | 0 | 9 | nt | 2 | nt
COc1ccc(-n2cc(-c3ccc(OC)c(OC)c3)[nH]c2=S)cc1 | -54 | 1 | 1 | -13 | -4 | nt
COc1ccc(/C=N/NC(=O)c2ccc(C)cc2)cc1CN1CCN(c2ccc(F)cc2)CC1 | -20 | 0 | 0 | -6 | -1 | nt
O=C(O)c1cccnc1Nc1ccc(Cl)cc1 | -11 | 33* | 34* | -10 | 28* | 23*
CCN(c1ccccc1)S(=O)(=O)c1ccc(Cl)c(NC(=O)COC(=O)c2cc(O)c3ccccc3c2O)c1 | 8 | -3 | 32* | nt | -3 | 7
O=C(c1ccccc1)c1ccc(Cn2cc(CCCO)nn2)cc1 | -13 | nt | 7 | nt | nt | nt
CN(C)C(=S)Nc1nc2ccccc2s1 | -182 | 4 | 30* | -63 | 3 | -5
Cc1cccc(NC(=O)CSc2nc3ccccc3nc2N2CCCCC2)c1 | 36 | nt | 43* | nt | nt | 29*
C/C(=N\NC(=O)c1ccc(Cl)cc1)c1ccccn1 | 33 | nt | 23* | nt | nt | 99*
SMILES | KLF5 inh | BaF3 tox | IEC-6 tox | APP transl inh | Ba/F3 V617F tox | IEC-6 tox confirm
Cc1cc(C)n(-c2nc3nonc3nc2-n2nc(C)cc2C)n1 | -15 | 1 | -14 | -8 | -2 | nt
COc1ccccc1-c1nnc(NC(=O)c2ccc(S(=O)(=O)N3CCCC3)cc2)o1 | 20 | nt | 22* | nt | nt | 5
C/C(=N\NC(=O)c1ccccn1)c1ccc(Cl)cc1 | -126 | 2 | 3 | nt | -3 | nt
Cc1ccc(NC2CCCN(C(=O)CN3C(=O)CSC3=O)C2)cc1C (centres undefined) | -4 | nt | 3 | nt | nt | nt
COc1ccc2c(c1)C=C(CN1CCC(CO)(CCc3ccccc3)CC1)CO2 | 9 | 4 | -4 | -11 | -3 | nt
CCOC(=O)CSc1nc2ccc(N)cc2s1 | 9 | 5 | 0 | -3 | 0 | nt
CCc1cc2cc(C)ccc2nc1SCC(=O)N1CC(=O)Nc2ccccc21 | -14 | nt | -3 | nt | nt | nt
Cc1cc(NS(=O)(=O)c2ccc(NC(=S)NC(=O)c3ccccc3)cc2)no1 | -36 | 10 | 63* | -25 | 5 | 23*
Cc1cc(S(N)(=O)=O)c(N)c(S(N)(=O)=O)c1 | -21 | 0 | -1 | nt | -1 | nt
O=C(Nc1ccc(N2CCN(C(=O)c3cccs3)CC2)cc1)c1ccccc1F | -20 | nt | 6 | nt | nt | nt
CC1CC2(C)Oc3ccccc3CC2C(C)C1CNCCCN(C)C (centres undefined) | 4 | 104* | 34* | 1 | 102* | 100*
COc1cc(C(=O)Nc2ccc3ccccc3c2)cc(OC)c1OC | 43 | nt | 78* | nt | nt | 59*
c1ccc(Cn2nnc3c(N4CCN(Cc5ccc6c(c5)OCO6)CC4)ncnc32)cc1 | -13 | 4 | -2 | -3 | -3 | nt
Cc1nn(C)c(C)c1CN(C)C(=O)C1CCC(=O)N(C2CCCCCC2)C1 (centres undefined) | -31 | nt | -7 | nt | nt | nt
COC(=O)c1ccccc1NC(=O)CNc1cc(Cl)ccc1N1CCOCC1 | -8 | 10 | 10 | -6 | 3 | nt

High-throughput results (PubChem)
